Reference: PubChem BioAssay AID1745845 (National Center for Advancing Translational Sciences (NCATS), 2022)
Among all 360,000 compounds or so, about 2,600 (0.72%) were called active. About 5% were inconclusive and are not listed. The sample as a whole holds a higher share of actives than the screen did. Values without a mark were called inactive. Calls follow the shape of the dose curve; as a rule, active = well fitted inhibition curve with a large enough effect; inconclusive = small, poorly fitted or top-dose-only effect; inactive = no such curve, though single readings can be large or run the other way.

assay: Primary qHTS for Inhibitors of ATXN expression; conditions: HEK-293 ATXN2-luciferase reporter, luminescence, 24 h; series mostly up to 57 µM; activity change, negative = inhibition: at the top concentration; also: nearly all actives have a fitted effect of over 55% in size
How it was run: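 ATXN2-luciferase reporter cells (luciferase flanked by upstream and downstream ATXN2 gene portions) were treated 24 h at 37 °C with compounds at up to 57 uM. SteadyGlo luminescence gave expression; GF-AFC fluorescence gave viability.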
% is scaled to controls: 0 for no effect and ±100 for the full control effect; potency is read from the fitted curve at half-maximal effect.

Compound	activity change, negative = inhibition	Potency
Cc1ccc(NC(=O)C(Cc2ccccc2)NS(=O)(=O)c2ccc3c(c2)oc(=O)n3C)cc1C (stereo not drawn)	11.9%	
O=[N+]([O-])c1c(NCCO)cc(Sc2nc3ccccc3s2)c2nonc12		14.1 µM (active)
CSc1ncnc2c1ncn2CC(=O)C1CCC2C3CCC4=CC(=O)CCC4(C)C3CCC12C (stereo not drawn)		22.4 µM (active)
CCOC(=O)N1CCN([N+]([O-])=NOc2ccc([N+](=O)[O-])cc2[N+](=O)[O-])CC1	16.8%	
CCC(=O)Nc1c(C(=O)N2CCN(c3ccc(F)cc3)CC2)oc2ccccc12	2.94%	
Cc1nnc(SCc2cc(=O)c3cc(F)ccc3[nH]2)n1C	10.9%	
NCC[C@H](O)C(=O)N[C@@H]1C[C@H](N)[C@@H](O[C@H]2O[C@H](CN)[C@@H](O)[C@H](O)[C@@H]2O)[C@H](O)[C@@H]1O[C@H]1O[C@H](CO)[C@@H](O)[C@H](N)[C@@H]1O	0.946% [at 0.709 µM]	
CCC(=O)N1CCc2cc(S(=O)(=O)NC(CC(C)C)C(=O)NCCc3cccc(C)c3)ccc21 (stereo not drawn)	-19.1%	
Cc1cccc(Nc2nc(C)nc(N)c2S(=O)(=O)c2ccccc2)c1	0.325%	
C[C@@H]1C[C@@H]2O[C@H]2/C=C\C=C\C(=O)Cc2c(Cl)c(O)cc(O)c2C(=O)O1		4.74 µM (active)
C/C(=N\NC(=O)Cc1ccc(Cl)cc1)c1ccccn1		3.16 µM (active)
CC1CC(C)(C)n2c(O)c(N=NC(N)=S)c3cccc1c32 (stereo not drawn)		28.2 µM (active)
COc1ccc(Cl)cc1N(C)C(=O)c1cc2c(=O)oc3ccc(C)cc3c2s1	6.73%	
Cc1ccc(S(=O)(=O)c2nc(-c3cccs3)oc2NCc2cccnc2)cc1	-0.794%	
O=C(Nc1nnc(-c2ccccc2F)s1)c1ccccc1F	-3.39%	
CC(C)(C)c1ccc(S(=O)(=O)Nc2ccc(O)c(Sc3nc4ccccc4s3)c2)cc1	-25.6%	
COc1cccc(NC(=O)c2ccc3nc(CCc4ccccc4)oc3c2)c1	15.2%	
COc1cccc(NC(=O)c2csnn2)c1	20.7%	
CCOc1cc(C2C(C(=O)Nc3ccc(OC)cc3)=C(C)Nc3nc(SC)nn32)ccc1O (stereo not drawn)	0%	

Compound	activity change, negative = inhibition	Potency
O=C1Nc2ccccc2NC(c2ccc3c(c2)OCO3)=C1N(Cc1ccc(F)cc1)C(=O)c1ccco1	-10.1%	
COc1cccc(N2CCN(S(=O)(=O)c3ccc4c(c3)CCCN4C(C)=O)CC2)c1	-1.44%	
Cn1c(=O)c(C(=O)O)nn(-c2ccccc2)c1=O	13.3%	
O=C(/C=C/c1ccc([N+](=O)[O-])o1)NNC(=O)c1ccc(F)cc1		6.31 µM (active)
CSc1ccccc1NC(=O)CCS(=O)(=O)c1nc(-c2cccs2)cc(C(F)(F)F)n1	11.6%	
C=CCN(CC=C)C(=O)CN1C(=O)c2ccccc2C1=O	4.2%	
O=C(Nc1ccccc1Cl)/C(Cl)=C(\Cl)S(=O)c1ccccc1 (stereo not drawn)		3.55 µM (active)
COc1cccc(CNCc2c(C(=O)O)n(Cc3ccc(C)cc3)c3cc(C)ccc23)c1OC	5.45%	
Cc1ccc(C)c(N2CCN(C(=O)CN3C(=O)COc4ccc(S(=O)(=O)N5CCCCCC5)cc43)CC2)c1	7.39%	
O=C(NCCCn1ccnc1)c1ccccc1F	-4.04%	
Cc1cc(C)n(-c2nnc(N3CCN(c4ccccc4)CC3)nn2)n1	6.31%	
CC(C)c1ccc(S(=O)(=O)Nc2ccc(O)c(Sc3nc4ccccc4s3)c2)cc1	-19.1%	
COc1ccccc1-n1nnnc1SCC(=O)NC(=O)Cc1ccccc1		inactive
CC(C)CC[n+]1ccn(C2=C([O-])c3ccccc3C(=O)/C2=N\S(=O)(=O)c2ccccc2)c1		31.6 µM (active)
CCN1CCN(C(=O)N[C@@H](C(=O)N[C@@H]2C(=O)N3[C@@H]2SC(C)(C)[C@H]3C(=O)O)c2ccccc2)C(=O)C1=O	6.23%	
NC(=O)CSc1oc(-c2cccs2)nc1S(=O)(=O)c1ccccc1	4.16%	
Cc1ccc(S(=O)(=O)c2nnn3c2nc(N2CCN(c4ccccc4F)CC2)c2cc(Cl)ccc23)cc1C	4.45%	
CCc1ccc(C=C2SC(=S)NC2=O)cc1	46.5%	
Cc1cc(C)cc(Nc2ncnc3onc(-c4ccc(F)cc4)c23)c1	-1.61%	
